In PubChem BioAssay (EPA / NIEHS):
Records with an inconclusive call do not appear. Activity calls are given as the source filed them. The calls were made as follows: active = hit-call score of the fitted dose curve at least 0.9, where 1 is the maximum; inconclusive = response in the unintended direction; inactive = score below 0.9.

Test: ACEA_ER_AUC_viability: ACEA Biosciences xCELLigence Real-Time Cell Analysis on Estrogen Receptor Agonism for Viability (AID 2283782);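 also: hit means loss of impedance signal meaning reduced cell growth or viability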
Method in brief: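 Viability endpoint: reduced impedance area under the curve relative to DMSO, recorded by real-time electrode sensing over ~80 h of continuous exposure. Duplicate plates of T47D in hormone-depleted medium; eight concentrations, 1:4 dilutions, 100 uM maximum.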

Row | Compound | AC50 | outcome
1 | c1ccc(C[P+](c2ccccc2)(c2ccccc2)c2ccccc2)cc1 | 83.7 µM (active) | –
2 | O=C(O)CCC(F)(F)C(F)(F)C(F)(F)F | – | inactive
3 | O=C1OC(=O)c2ccc3c4c(ccc1c24)C(=O)OC3=O | – | inactive
4 | CCOCOCC | – | inactive
5 | O=C(Cl)c1ccc(Cl)cc1Cl | 78.9 µM (active) | –
6 | Nc1cc([N+](=O)[O-])cc(Cl)c1O | – | inactive
7 | CCc1cccc(C)c1N(C(=O)C(=O)O)C(C)COC (centres undefined) | – | inactive
8 | NC(=O)C(F)(F)C(F)(F)C(F)(F)C(F)F | – | inactive
9 | CC(C)C(=O)OCc1ccccc1 | – | inactive
10 | OCCCCl | – | inactive
11 | OCC(F)(F)C(F)(F)C(F)(F)CO | – | inactive
12 | Nc1c(Br)cc([N+](=O)[O-])cc1Br | – | inactive
13 | O=S(=O)(O)c1ccc(Cl)cc1 | – | inactive
14 | CO[Si](C)(CCC(F)(F)C(F)(F)C(F)(F)C(F)(F)C(F)(F)C(F)(F)F)OC | – | inactive
15 | OCC(F)(F)C(F)(F)C(F)(F)C(F)(F)C(F)(F)C(F)(F)C(F)(F)C(F)(F)CO | 75 µM (active) | –
16 | CCn1c2ccccc2c2ccccc21 | 66.3 µM (active) | –
17 | CN(C(=O)C(F)(F)C(F)(F)C(F)(F)F)[Si](C)(C)C | – | inactive
18 | CCCC(=O)OCC(COC(=O)CCC)OC(=O)CCC | – | inactive
19 | CC(C)(C)C(=O)C1C(=O)c2ccccc2C1=O | 88.2 µM (active) | –
20 | C#CC(O)CCC (centres undefined) | – | inactive

Row | Compound | AC50 | outcome
21 | Cc1cc(C)c(O)c(C(C)(C)C)c1 | 90.6 µM (active) | –
22 | COc1ccccc1C=O | – | inactive
23 | C=C(C)CCCC | – | inactive
24 | CC(O)C#CC(C)O (centres undefined) | 26.7 µM (active) | –
25 | O=C1c2c(O)ccc(Nc3ccc(CCO)cc3)c2C(=O)c2c([N+](=O)[O-])ccc(O)c21 | 88.8 µM (active) | –
26 | Cc1cnccn1 | – | inactive
27 | Cc1cc(O)c(C(C)(C)C)cc1C(C)(C)C | 23.2 µM (active) | –
28 | C=CCOC(=O)CC(C)C | – | inactive
29 | CCOCN(C(=O)CS(=O)(=O)O)c1c(C)cccc1CC | – | inactive
30 | NC(=O)C(F)(F)C(F)(F)C(F)(F)F | – | inactive
31 | CC(C)=CCCC(C)O (centres undefined) | – | inactive
32 | O=C1C=CC(=O)N1c1ccc(Cc2ccc(N3C(=O)C=CC3=O)cc2)cc1 | 25.1 µM (active) | –
33 | O=S(=O)(OCC(F)(F)F)C(F)(F)C(F)(F)C(F)(F)C(F)(F)F | – | inactive
34 | CCC/C=C/CO | – | inactive
35 | O=C(O)C(F)(F)C(F)(F)C(F)(F)C(=O)O | – | inactive
36 | O=C=Nc1cccc2c(N=C=O)cccc12 | – | inactive
37 | O=C(c1ccccc1)c1ccc(Cl)cc1 | 28.4 µM (active) | –
38 | O=C(Cl)C(F)(F)C(F)(F)C(F)(F)C(F)(F)C(F)(F)C(F)(F)F | – | inactive
39 | O=C=NCc1cccc(CN=C=O)c1 | – | inactive
